Laboratory results published in PubChem BioAssay (Tox21).
Records with an inconclusive call do not appear. Entries that show only a call come without a potency. Unmarked numbers belong to inactive results. Active and inactive are the calls of the source. Unless noted, the call rests on the fitted dose curve; in most records, active means well fitted curve in the direction sought with a large enough effect in the repeat runs; inconclusive means weak or mixed curves; inactive means no such curve, though single readings can be large; an effect the other way counts as inactive or inconclusive.

Experiments:
[1] = qHTS assay to identify aromatase inhibitors - cell viability counter screen (AID 743084);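 further: cells stimulated with testosterone during compound exposure; nearly all actives have a fitted effect of over 55% in size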
[2] = molecular target: Aryl hydrocarbon receptor (Homo sapiens) (UniProt P35869); assay: qHTS assay to identify small molecule that activate the aryl hydrocarbon receptor (AhR) signaling pathway (AID 743085); further: nearly all actives have a fitted effect of over 15% in size; further: potency means the concentration at half of the fitted maximal effect;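 on activation: HG2L7.5c1 human HepG2 liver cells with stably integrated DRE-driven firefly reporter; series mostly up to about 70 µM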
Aryl hydrocarbon receptor (Homo sapiens), sequence (P35869 whole entry, looked up): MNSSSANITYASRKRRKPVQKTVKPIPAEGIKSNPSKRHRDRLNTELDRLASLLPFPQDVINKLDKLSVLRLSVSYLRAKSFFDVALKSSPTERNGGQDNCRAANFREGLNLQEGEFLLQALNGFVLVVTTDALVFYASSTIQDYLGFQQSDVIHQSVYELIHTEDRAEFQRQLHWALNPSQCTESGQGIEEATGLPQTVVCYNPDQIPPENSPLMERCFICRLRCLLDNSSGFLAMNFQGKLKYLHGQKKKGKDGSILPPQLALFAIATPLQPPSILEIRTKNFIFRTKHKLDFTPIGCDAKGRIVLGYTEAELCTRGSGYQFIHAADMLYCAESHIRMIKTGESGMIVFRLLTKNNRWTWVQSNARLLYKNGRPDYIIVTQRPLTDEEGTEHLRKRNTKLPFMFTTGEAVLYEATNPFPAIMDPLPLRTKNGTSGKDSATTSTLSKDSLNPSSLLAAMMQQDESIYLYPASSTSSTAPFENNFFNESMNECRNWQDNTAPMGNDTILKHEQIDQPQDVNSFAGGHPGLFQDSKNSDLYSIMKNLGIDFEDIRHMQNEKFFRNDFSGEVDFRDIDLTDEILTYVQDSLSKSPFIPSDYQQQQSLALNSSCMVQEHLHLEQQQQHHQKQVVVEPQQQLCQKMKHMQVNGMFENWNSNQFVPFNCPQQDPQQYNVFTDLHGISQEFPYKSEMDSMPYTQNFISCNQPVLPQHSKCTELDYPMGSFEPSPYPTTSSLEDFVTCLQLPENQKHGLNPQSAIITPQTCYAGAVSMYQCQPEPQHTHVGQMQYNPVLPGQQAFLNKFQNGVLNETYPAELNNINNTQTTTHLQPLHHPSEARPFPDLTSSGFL
Procedure, shortened: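 HepG2 cells stably carrying a 20-DRE firefly luciferase reporter (HG2L7.5c1) treated with compound for 24 hr at 37C. Luciferase read by ONE-Glo luminescence, with CellTiter-Fluor viability read first.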

[3] = qHTS assay to identify small molecule that activate the aryl hydrocarbon receptor (AhR) signaling pathway - cell viability counter screen (AID 743086);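 further: HepG2 liver cells carrying the AhR DRE luciferase reporter; series mostly up to about 70 µM; nearly all actives have a fitted effect of over 45% in size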
Procedure, shortened: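 HepG2-AhR-luc (HG2L7.5c1) cells, 4000/well, were preincubated 5 h at 37C, exposed to compound in qHTS format for 24 hr at 37C, then given CellTiter-Fluor for 30 min; viability was read as fluorescence in the reporter wells.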

[4] = qHTS assay for small molecule agonists of the antioxidant response element (ARE) signaling pathway (AID 743202; active means well fitted activation curve with a large enough effect in the signal ratio in the repeat runs, not every such curve was filed as active; the % refers to the signal ratio)
Procedure, shortened: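 Following a 16 h, 37 C exposure of reporter HepG2 cells (ARE-driven beta-lactamase, 2,000 cells/well) to compounds, FRET substrate was applied for 2 h at room temperature and fluorescence intensity recorded.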

[5] = qHTS assay for small molecule agonists of the antioxidant response element (ARE) signaling pathway - cell viability counter screen (AID 743203; calls by dose curve; further: nearly all actives have a fitted effect of over 55% in size)
Procedure, shortened: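 Viability counter screen: CellTiter-Glo luminescence, read after 30 min at room temperature, in ARE-bla HepG2 wells. Compound exposure lasted 16 h at 37C/5% CO2, following a 5 h pre-incubation of the cells after plating.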

[6] = qHTS assay for small molecule activators of the heat shock response signaling pathway - cell viability counter screen (AID 743209); further: nearly all actives have a fitted effect of over 50% in size
Procedure, shortened: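 Cytotoxicity counter screen run in the same wells as the heat-shock bla reporter assay: HeLa HSE-bla cells, 5 h compound exposure at 37 C, viability read by CellTiter-Glo luminescence.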

[7] = qHTS assay to identify small molecule agonists of the peroxisome proliferator-activated receptor delta (PPARd) signaling pathway - cell viability counter screen (AID 743211); further: nearly all actives have a fitted effect of over 55% in size
Procedure, shortened: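 PPARd-bla HEK293H cells (3000/well) were pre-incubated 5 h at 37 C, then exposed to compound for 17 h at 37 C. After 2 h with LiveBLAzer substrate, CellTiter-Glo was added to the same wells; luminescence read after 30 min at room temperature.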

[8] = molecular target: Peroxisome proliferator-activated receptor delta (Homo sapiens) (UniProt Q03181); assay: qHTS assay to identify small molecule agonists of the peroxisome proliferator-activated receptor delta (PPARd) signaling pathway (AID 743212; calls by dose curve)
Peroxisome proliferator-activated receptor delta (Homo sapiens), sequence (Q03181 whole entry, looked up): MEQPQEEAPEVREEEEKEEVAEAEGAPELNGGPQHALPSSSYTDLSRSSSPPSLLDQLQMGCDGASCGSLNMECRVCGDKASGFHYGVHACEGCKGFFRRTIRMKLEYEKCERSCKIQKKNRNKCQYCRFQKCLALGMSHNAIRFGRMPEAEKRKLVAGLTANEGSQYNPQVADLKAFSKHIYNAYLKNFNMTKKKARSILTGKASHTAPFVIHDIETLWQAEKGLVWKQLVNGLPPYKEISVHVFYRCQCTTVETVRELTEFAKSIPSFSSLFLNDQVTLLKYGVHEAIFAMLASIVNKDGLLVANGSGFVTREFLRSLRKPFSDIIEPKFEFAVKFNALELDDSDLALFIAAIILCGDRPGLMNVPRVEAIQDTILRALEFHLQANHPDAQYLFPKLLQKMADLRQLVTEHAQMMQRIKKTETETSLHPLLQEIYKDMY
Procedure, shortened: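 Beta-lactamase reporter read by fluorescence (LiveBLAzer B/G FRET, 2 h, room temperature). Test agents, in DMSO, incubated at 37 C with PPARd-bla HEK293H cells.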

[9] = qHTS assay to identify small molecule antagonists of the peroxisome proliferator-activated receptor delta (PPARd) signaling pathway - cell viability counter screen (AID 743213); further: nearly all actives have a fitted effect of over 50% in size
Procedure, shortened: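 Cytotoxicity counter screen: CellTiter-Glo luminescence read 30 min after addition, in the same wells as the reporter assay. There, PPARd UAS-bla HEK293H cells (3000/well) were treated 17 h at 37 C with compound and 300 nM L165041.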

[10] = qHTS assay to identify small molecule agonists of the farnesoid-X-receptor (FXR) signaling pathway - cell viability counter screen (AID 743218); further: nearly all actives have a fitted effect of over 45% in size
Procedure, shortened: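 Viability counter screen in the same wells: CellTiter-Glo luminescence, 30 min room-temperature incubation, measured after the beta-lactamase read. Cells were GeneBLAzer FXR-UAS-bla HEK 293T, compound-treated 16 h at 37C.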

[11] = qHTS assay to identify small molecule antagonists of the farnesoid-X-receptor (FXR) signaling pathway - cell viability counter screen (AID 743221; active means well fitted cell-killing curve with a large enough effect in the repeat runs, not every such curve was filed as active; further: nearly all actives have a fitted effect of over 50% in size)
Procedure, shortened: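 GeneBLAzer FXR-UAS-bla HEK 293T cells, compound plus chenodeoxycholic acid (50 uM final), 16 h at 37 C. CellTiter-Glo added to the same wells after the beta-lactamase read; luminescence read after 30 min at room temperature as viability.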

[12] = molecular target: Vitamin D3 receptor (Homo sapiens) (UniProt P11473); assay: qHTS assay to identify small molecule agonists of the vitamin D receptor (VDR) signaling pathway (AID 743222; calls by dose curve)
Vitamin D3 receptor (Homo sapiens), sequence (P11473 whole entry, looked up): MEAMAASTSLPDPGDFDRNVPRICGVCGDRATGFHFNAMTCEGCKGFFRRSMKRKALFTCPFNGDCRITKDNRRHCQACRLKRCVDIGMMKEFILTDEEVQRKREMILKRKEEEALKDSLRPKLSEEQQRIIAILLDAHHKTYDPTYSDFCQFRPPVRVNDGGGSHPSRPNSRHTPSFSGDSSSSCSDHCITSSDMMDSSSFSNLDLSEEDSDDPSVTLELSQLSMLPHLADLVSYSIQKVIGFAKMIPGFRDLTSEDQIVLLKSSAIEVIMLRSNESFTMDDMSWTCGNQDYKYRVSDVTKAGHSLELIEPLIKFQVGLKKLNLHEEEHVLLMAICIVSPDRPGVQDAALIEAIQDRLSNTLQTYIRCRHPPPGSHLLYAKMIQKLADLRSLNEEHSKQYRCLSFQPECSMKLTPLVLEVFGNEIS
Procedure, shortened: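 Agonist mode, beta-lactamase reporter: fluorescence from LiveBLAzer B/G FRET substrate (2 h, room temperature) read after 16 h compound treatment at 37 C of VDR-bla cells, which were pre-incubated 4 h after seeding.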

[13] = qHTS assay to identify small molecule antagonists of the peroxisome proliferator-activated receptor gamma (PPARg) signaling pathway - cell viability counter screen (AID 743194); further: nearly all actives have a fitted effect of over 55% in size
Procedure, shortened: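 PPARg-UAS-bla HEK293H cells were plated, rested 5 h at 37 C, then treated with compounds plus rosiglitazone (50 nM final) for 17 h at 37 C; viability was then read by CellTiter-Glo luminescence after 30 min at room temperature.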

[14] = molecular target: Vitamin D3 receptor (Homo sapiens) (UniProt P11473); assay: qHTS assay to identify small molecule antagonists of the vitamin D receptor (VDR) signaling pathway (AID 743223; active means well fitted inhibition curve with a large enough effect in the signal ratio in the repeat runs, not every such curve was filed as active; the % refers to the signal ratio)
Procedure, shortened: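 VDR-bla cells were treated with compound plus 3 nM final 1alpha,25-dihydroxyvitamin D3 for 16 h at 37C. Beta-lactamase reporter read by B/G FRET substrate fluorescence after 2 h at room temperature. qHTS format.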

[15] = molecular target: Peroxisome proliferator-activated receptor gamma (Homo sapiens) (UniProt P37231); assay: qHTS assay to identify small molecule agonists of the peroxisome proliferator-activated receptor gamma (PPARg) signaling pathway (AID 743094; active means well fitted activation curve with a large enough effect in the signal ratio in the repeat runs, not every such curve was filed as active; the % refers to the signal ratio)
Peroxisome proliferator-activated receptor gamma (Homo sapiens), sequence (P37231 whole entry, looked up): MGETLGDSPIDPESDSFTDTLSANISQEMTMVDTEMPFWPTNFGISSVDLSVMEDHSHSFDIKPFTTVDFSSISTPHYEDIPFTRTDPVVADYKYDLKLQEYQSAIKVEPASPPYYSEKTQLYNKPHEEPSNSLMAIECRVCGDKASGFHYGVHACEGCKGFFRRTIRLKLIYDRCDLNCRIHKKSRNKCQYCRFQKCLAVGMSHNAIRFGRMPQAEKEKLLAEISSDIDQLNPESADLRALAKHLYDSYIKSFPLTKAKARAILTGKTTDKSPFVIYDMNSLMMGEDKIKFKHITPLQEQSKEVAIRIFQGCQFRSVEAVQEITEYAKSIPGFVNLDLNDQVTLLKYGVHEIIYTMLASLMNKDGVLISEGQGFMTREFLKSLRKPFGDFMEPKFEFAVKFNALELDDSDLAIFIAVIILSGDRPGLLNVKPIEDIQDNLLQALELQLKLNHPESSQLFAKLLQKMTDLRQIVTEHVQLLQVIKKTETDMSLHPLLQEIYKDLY
Procedure, shortened: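 Agonist activity was taken from a beta-lactamase reporter (FRET substrate, 1 h at room temperature) in HEK293H cells carrying a PPARg UAS-bla construct. Compounds in DMSO were incubated 17 h at 37C after a 5 h cell pre-incubation.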

[16] = molecular target: Peroxisome proliferator-activated receptor gamma (Homo sapiens) (UniProt P37231); assay: qHTS assay to identify small molecule antagonists of the peroxisome proliferator-activated receptor gamma (PPARg) signaling pathway (AID 743191; calls by dose curve; further: series mostly up to about 63 µM; nearly all actives have a fitted effect of over 30% in size)
Procedure, shortened: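 GeneBLAzer PPARg UAS-bla HEK293H cells carrying a UAS-driven beta-lactamase reporter were plated at 3000 cells/well, preincubated 5 h at 37C, then given compound for 17 h at 37C; LiveBLAzer B/G FRET substrate was read after 1 h at room temperature.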

[17] = qHTS assay for small molecule activators of the heat shock response signaling pathway (AID 743210; active means well fitted activation curve with a large enough effect in the signal ratio in the repeat runs, with a control signal flat, not every such curve was filed as active; the % refers to the signal ratio; further: series mostly up to about 63 µM)
Procedure, shortened: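 Heat shock element–beta-lactamase HeLa reporter cells; qHTS with compounds for 5 h at 37 C; detection by FRET substrate fluorescence after 2.5 h at RT.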

[18] = molecular target: Peroxisome proliferator-activated receptor delta (Homo sapiens) (UniProt Q03181); assay: qHTS assay to identify small molecule antagonists of the peroxisome proliferator-activated receptor delta (PPARd) signaling pathway (AID 743215; active means well fitted inhibition curve with a large enough effect in the signal ratio in the repeat runs, not every such curve was filed as active; the % refers to the signal ratio;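 further: cells stimulated with agonist L165041 at 300 nM final during compound exposure; series mostly up to about 62 µM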)
Procedure, shortened: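 Agonist L165041 (300 nM final) added with compound to PPARd-bla HEK293H UAS-bla reporter cells; 17 h incubation at 37 C. Read-out: LiveBLAzer FRET substrate, 2 h at room temperature, fluorescence intensity.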

[19] = molecular target: Bile acid receptor (Homo sapiens) (UniProt Q96RI1); assay: qHTS assay to identify small molecule antagonists of the farnesoid-X-receptor (FXR) signaling pathway (AID 743217; active means well fitted inhibition curve with a large enough effect in the signal ratio in the repeat runs, not every such curve was filed as active; the % refers to the signal ratio)
Bile acid receptor (Homo sapiens), sequence (Q96RI1 whole entry, looked up): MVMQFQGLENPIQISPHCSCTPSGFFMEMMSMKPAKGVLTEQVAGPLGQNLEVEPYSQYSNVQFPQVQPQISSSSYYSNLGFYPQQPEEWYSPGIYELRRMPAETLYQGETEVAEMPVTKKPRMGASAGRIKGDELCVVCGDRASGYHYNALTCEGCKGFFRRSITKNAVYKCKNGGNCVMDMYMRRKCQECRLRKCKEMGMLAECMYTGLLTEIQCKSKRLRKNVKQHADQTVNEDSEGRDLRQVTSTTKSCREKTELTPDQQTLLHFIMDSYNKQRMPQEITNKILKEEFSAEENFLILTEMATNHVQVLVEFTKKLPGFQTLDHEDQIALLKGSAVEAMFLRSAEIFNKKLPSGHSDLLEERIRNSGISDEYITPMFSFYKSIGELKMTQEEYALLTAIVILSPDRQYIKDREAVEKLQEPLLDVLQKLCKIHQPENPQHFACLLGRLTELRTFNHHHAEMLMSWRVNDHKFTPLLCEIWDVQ
Procedure, shortened: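 Antagonist mode: chenodeoxycholic acid at 50 uM final stimulates a UAS-driven beta-lactamase reporter in HEK 293T FXR-bla cells during 16 h, 37C compound exposure. Read-out is FRET substrate fluorescence after 2 h at room temperature.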

[20] = molecular target: Bile acid receptor (Homo sapiens) (UniProt Q96RI1); assay: qHTS assay to identify small molecule agonists of the farnesoid-X-receptor (FXR) signaling pathway (AID 743220; active means well fitted activation curve with a large enough effect in the signal ratio in the repeat runs, not every such curve was filed as active; the % refers to the signal ratio)
Procedure, shortened: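 FXR-UAS-bla HEK 293T cells carrying a UAS-driven beta-lactamase reporter were plated for 5 h at 37C/5% CO2, then exposed to DMSO-dissolved Tox21 10K compounds for 16 h at 37C. A LiveBLAzer B/G FRET substrate was loaded for 2 h at room temperature before fluorescence reading.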

SMILES: NC(=O)Nc1ccccc1
- Potency [1]: inactive
- Potency [2]: inactive
- Potency [3]: inactive
- Potency [4]: inactive
- Potency [5]: inactive
- outcome [6]: inactive
- Potency [7]: inactive
- outcome [8]: inactive
- Potency [9]: inactive
- Potency [10]: inactive
- Potency [11]: inactive
- outcome [12]: inactive

SMILES: CCN(Cc1ccncc1)C(=O)C(CO)c1ccccc1 (stereo unspecified)
- Potency [1]: inactive
- Potency [2]: inactive
- Potency [3]: inactive
- outcome [13]: inactive
- outcome [6]: inactive
- Potency [7]: inactive
- Potency [9]: inactive
- Potency [10]: inactive
- Potency [11]: inactive
- outcome [12]: inactive
- outcome [14]: inactive

SMILES: CCOC(=O)Nc1ccc(NCc2ccc(F)cc2)nc1N
- Potency [1]: inactive
- Potency [3]: inactive
- outcome [15]: inactive
- Potency [16]: inactive
- outcome [13]: inactive
- Potency [4]: inactive
- Potency [5]: inactive
- outcome [6]: inactive
- outcome [17]: inactive
- Potency [7]: inactive
- Potency [9]: inactive
- Potency [18]: inactive
- Potency [10]: inactive
- outcome [12]: inactive

SMILES: N[C@@H](C(=O)N[C@@H]1C(=O)N2C(C(=O)O)=C(Cl)CS[C@H]12)c1ccccc1
- Potency [1]: inactive
- Potency [3]: inactive
- outcome [15]: inactive
- ratio activity, negative = inhibition [16]: 6.67% [at 13.2 µM]
- activity change, negative = cytotoxicity [13]: 0.956% [at 13.2 µM]
- activation [4]: -0.175% [at 8.36 µM]
- viability change, negative = cytotoxic [5]: 3.71% [at 8.36 µM]
- activity change, negative = cytotoxicity [6]: -29.5% [at 13.2 µM]
- activation [17]: -0.803% [at 13.2 µM]
- activity change, negative = cytotoxicity [7]: 12.6% [at 13.2 µM]
- activation [8]: 0.732% [at 13.2 µM]
- viability change, negative = cytotoxic [9]: 10.2% [at 13.7 µM]
- ratio activity, negative = inhibition [18]: 0.0649% [at 13.7 µM]
- activity change, negative = inhibition [19]: -0.0054% [at 13.2 µM]
- viability change, negative = cytotoxic [10]: 3.28% [at 13.2 µM]
- activation [20]: 0.369% [at 13.2 µM]
- activity change, negative = cytotoxicity [11]: 6.46% [at 13.2 µM]
- activation [12]: 4.64% [at 13.4 µM]
- activity change, negative = inhibition [14]: 2.28% [at 6.95 µM]

SMILES: O=C(CCCN1CCC(O)(c2cccc(C(F)(F)F)c2)CC1)c1ccc(F)cc1
- Potency [1]: inactive
- Potency [2]: inactive
- Potency [16]: inactive
- outcome [13]: inactive
- Potency [5]: inactive
- outcome [17]: inactive
- outcome [8]: inactive
- Potency [18]: inactive
- outcome [19]: inactive
- outcome [20]: inactive
- Potency [11]: inactive
- outcome [12]: inactive
- outcome [14]: inactive

SMILES: CCOC(=O)c1c(C)n(C)c2ccc(O)cc12
- Potency [1]: inactive
- Potency [2]: 1680 nM (active)
- Potency [3]: inactive
- outcome [13]: inactive
- Potency [5]: inactive
- outcome [6]: inactive
- outcome [17]: inactive
- Potency [7]: inactive
- Potency [9]: inactive
- outcome [19]: inactive
- Potency [10]: inactive
- outcome [20]: inactive
- Potency [11]: inactive
- outcome [12]: inactive
- outcome [14]: inactive

SMILES: Cc1ccc(Cl)cc1Cl
- Potency [1]: inactive
- Potency [2]: inactive
- Potency [3]: inactive
- outcome [13]: inactive
- Potency [4]: inactive
- Potency [5]: inactive
- outcome [6]: inactive
- outcome [17]: inactive
- Potency [7]: inactive
- Potency [9]: inactive
- Potency [10]: inactive
- Potency [11]: inactive
- outcome [12]: inactive
- outcome [14]: inactive

SMILES: NC(=O)COCCN1CCN(C(c2ccccc2)c2ccc(Cl)cc2)CC1 (stereo unspecified)
- Potency [1]: inactive
- Potency [2]: inactive
- outcome [15]: inactive
- Potency [16]: inactive
- outcome [13]: inactive
- Potency [4]: inactive
- Potency [5]: inactive
- outcome [6]: inactive
- outcome [17]: inactive
- Potency [7]: inactive
- outcome [8]: inactive
- Potency [18]: inactive
- Potency [10]: inactive
- Potency [11]: inactive
- outcome [14]: inactive

SMILES: Cc1sccc1Br
- Potency [16]: inactive
- outcome [13]: inactive
- Potency [4]: inactive
- Potency [5]: inactive
- outcome [17]: inactive
- Potency [7]: inactive
- Potency [9]: inactive
- outcome [19]: inactive
- Potency [10]: inactive
- outcome [20]: inactive
- Potency [11]: inactive
- outcome [12]: inactive
- outcome [14]: inactive
